# Experimental data from PubChem BioAssay AID624040 (The Scripps Research Institute Molecular Screening Center, 2012).
# Several values for one entry are separate records, joined by “and”; a condition that tells them apart may be missing. Identical values can stand only once. The whole screen tested about 360,000 compounds, of which about 2,100 (0.58%) were called active.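 Rule for the calls: active = inhibition above a per-plate cutoff, the mean of that plate's test compounds plus 3 SD (cut at about 27% in these data); inactive = the rest.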 The full list was thinned out, with actives kept by preference. More than one record can exist for a structure, and the calls need not agree.
# Target: Muscarinic acetylcholine receptor M5 (Homo sapiens) (UniProt P08912)
# Test: CHRM5 blockers of acetylcholine calcium response – CHO cells, Fluo-8 calcium fluorescence, primary screen (AID 624040);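 note: 0% = acetylcholine EC80 with DMSO and 100% = DMSO without agonist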
# Conditions: CHO-hM5 cells, ACh EC80, at 3 µM, stronger effect = higher value
# Sequence of Muscarinic acetylcholine receptor M5 (Homo sapiens) (P08912 whole entry, looked up): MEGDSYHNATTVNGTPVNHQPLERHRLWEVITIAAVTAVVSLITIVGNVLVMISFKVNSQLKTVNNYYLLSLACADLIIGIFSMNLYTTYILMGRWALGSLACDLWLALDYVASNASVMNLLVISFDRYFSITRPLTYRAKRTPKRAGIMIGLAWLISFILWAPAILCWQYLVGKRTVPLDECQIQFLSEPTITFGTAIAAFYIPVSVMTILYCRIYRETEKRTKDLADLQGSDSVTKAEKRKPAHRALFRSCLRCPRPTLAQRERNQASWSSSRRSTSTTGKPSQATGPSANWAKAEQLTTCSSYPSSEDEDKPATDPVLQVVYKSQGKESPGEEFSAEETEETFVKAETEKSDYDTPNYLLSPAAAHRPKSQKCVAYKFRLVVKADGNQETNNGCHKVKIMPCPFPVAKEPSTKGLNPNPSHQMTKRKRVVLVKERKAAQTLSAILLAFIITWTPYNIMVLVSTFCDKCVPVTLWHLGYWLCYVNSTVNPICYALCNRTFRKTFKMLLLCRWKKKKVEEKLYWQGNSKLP
row,SMILES,inhibition
1,C#CC(CCN1CCCCC1)(OC)c1ccccc1 (stereo not given),30.6% (active)
2,COc1cc(C(=O)N2CCOC23CCN(Cc2ccccc2)CC3)cc(OC)c1OC,4.88% (inactive)
3,Cc1nc2ccccc2cc1OCc1ccc(F)cc1,47.8% (active)
4,COc1ccc(C)cc1NC(=O)C(OC(=O)c1cccc(S(=O)(=O)N(C)c2ccccc2)c1)c1ccccc1 (stereo not given),-1.67% (inactive)
5,C=CCC1(CC=C)CCCN1C(=O)c1cc(COc2ccc(-n3cncn3)cc2)on1,41.9% (active)
6,O=C(NCc1ccccc1CN1CCCC1)C1CCN(S(=O)(=O)c2ccc(Cl)cc2)CC1,1.2% (inactive)
7,COc1ccc(C(c2nnnn2C2CCCC2)N2CCN(C/C=C/c3ccccc3)CC2)cc1 (stereo not given),42% (active)
8,COC(=O)[C@]12CCCCC=C1N(CCC1=CCCCC1)C(=O)[C@H](CC(=O)N1CCSCC1)C2,1.29% (inactive)
9,COc1cccc(/C=C2\SC(=N)N(c3ccc(F)cc3)C2=O)c1,11% (inactive)
10,CCCCCC(O)(CCN1CCCCC1)c1ccccc1 (stereo not given),98.2% (active)
11,CCn1c(N)c(Br)c(=O)[nH]c1=O,-11.1% (inactive)
12,CN(C)C(CNC(=O)c1cccc(S(=O)(=O)Nc2ccc(Br)cc2)c1)c1ccco1 (stereo not given),4.75% (inactive)
13,O=C(O)CCC(=O)Nc1ccc(OCC2CCCO2)cc1 (stereo not given),-4.56% (inactive)
14,COc1ccc(CN(C)C(=O)Cc2ccsc2)c(OC)c1OC,6.37% (inactive)
15,O=C1C(Cl)=C(Oc2ccccc2)C(=O)c2ccccc21,30.4% (active)
16,Cc1cc(C)c(OCC(=O)N(Cc2cccs2)C2CCS(=O)(=O)C2)c(C)c1 (stereo not given),5.07% (inactive)
17,CCc1nc2nc(C)c(NS(=O)(=O)c3ccc4c(c3)CCCC4)c(=O)n2[nH]1,17.6% (inactive)
18,N#CCc1ccc(NC(=O)c2ccccc2C(=O)Nc2ccc(CC#N)cc2)cc1,2.31% (inactive)
19,CC1CN(c2nc(-c3ccccc3)nnc2-c2ccccc2)CC(C)O1 (stereo not given),0.03% (inactive)
20,O=C(CNCCO)NC12CC3CC(CC(C3)C1)C2,-2.76% (inactive)
21,Cc1cccc(N(Cc2ccccc2)C(=O)c2cc(S(=O)(=O)N3CCOCC3)ccc2F)c1,1.23% (inactive)
22,O=[N+]([O-])c1ccc(N2CCN(c3ccc(F)cc3)CC2)cn1,8.5% (inactive)
23,CCN(CC)C(=O)C1CCCN(Cc2cccc(Cl)c2)C1 (stereo not given),2.81% (inactive)

row,SMILES,inhibition
1,CSc1ncc(C(=O)Nc2ccc(C)cc2C)c(C)n1,0.26% (inactive)
2,CC(C)C(=O)N1CCN(CCN=CC2=C(O)CC(c3ccco3)CC2=O)CC1 (stereo not given),-10.8% (inactive) and 8.17% (inactive)
3,O=S(=O)(NCCCc1ccccc1)c1ccc(Br)cc1,6.97% (inactive)
4,O=C(CSc1nccc(=O)[nH]1)Nc1ccc(N2CCOCC2)c(Cl)c1,12.6% (inactive)
5,CSCCC(NS(=O)(=O)c1ccc(C)cc1)C(=O)NCCc1c[nH]c2ccccc12 (stereo not given),2.39% (inactive)
6,Nc1nnc(SCC(=O)NC2CCCc3ccccc32)s1 (stereo not given),2.63% (inactive)
7,Nc1c(Cl)cc(-c2csc(N3CCCC3c3nc4cc(Cl)c(Cl)cc4n3CCOCCO)n2)cc1Cl (stereo not given),15.2% (inactive)
8,COc1ccc(NC(=O)CC(NC(C)c2ccccc2)C(=O)O)cc1 (stereo not given),4.75% (inactive)
9,CN(C)CCNc1ccc(-c2n[nH]c(=O)c3ccccc23)cc1[N+](=O)[O-],5.87% (inactive)
10,O=C(CCCN=C1NS(=O)(=O)c2ccccc21)OCC(=O)c1ccc(F)c(F)c1,7.17% (inactive)
11,COc1ccc(OC)c(C2N(c3ccccn3)C(=O)C3CCCN32)c1 (stereo not given),2.53% (inactive)
12,CN(C)C1CN(Cc2cn(Cc3ccccc3)nn2)S(=O)(=O)C1 (stereo not given),0.6% (inactive)
13,CN(C)CCNC(=O)c1ccc(Cl)c2cc3ccccc3nc12,0.61% (inactive)
14,CCOc1cc(C(=O)Nc2ccc(S(=O)(=O)Nc3cnc4ccccc4n3)cc2)cc(OCC)c1OCC,0.97% (inactive)
15,Cc1ccc(C(=O)N2CCCc3ccccc32)c(Cl)c1,16.7% (inactive)
16,O=C(C1CC1)N1N=C2CCCCC2C1(O)C(F)(F)F (stereo not given),13.2% (inactive)
17,N#CC1(Nc2ccc(-c3ccc(Cl)cc3)cc2)CCCC1,16.1% (inactive)
18,COC(=O)c1ccc(NC(=O)c2ccccc2NS(=O)(=O)c2ccccc2)cc1,31.6% (active)
19,COc1ccc(CC(=O)Nc2nc(-c3ccc(F)c(F)c3)cs2)cc1OC,32.4% (active)
20,O=C(Nc1cccc(Cl)c1)Nc1ccccc1NS(=O)(=O)c1cccs1,30.1% (active)
21,CCOc1c(OC)cccc1C(=O)NCC1(c2ccccc2)CCCC1,15.3% (inactive)
22,Cc1ccc(C23CC4CC(CC(C(=O)NCC(=O)O)(C4)C2)C3)cc1,6.84% (inactive)
23,CO/N=C(\C(=O)N[C@@H]1C(=O)N2C(C(=O)O)=C(COC(C)=O)CS[C@H]12)c1csc(N)n1 (stereo in doubt),0.17% (inactive) and 51.3% (active) and 30.6% (active)

row,SMILES,inhibition
1,CCOc1ccccc1NC(=S)N1CCN(c2cccc(C)c2C)CC1,-0.84% (inactive)
2,CCN1CCN(C(=O)/C=C\C(=O)O)CC1,2.54% (inactive)
3,CC(Sc1sc(=S)sc1SC(C)C(=O)O)C(=O)O (stereo not given),0.68% (inactive)
4,Cc1cc(-c2ccc(C)c(S(=O)(=O)NCCCN(Cc3ccccc3)C(C)C)c2)on1,-8.38% (inactive)
5,COc1ccc(C(c2nnnn2C2CCCCC2)N2CCN(c3ccccc3F)CC2)cc1 (stereo not given),-15.7% (inactive)
6,CCN1CCC2(CC1)N=C(c1ccc(F)cc1)C(=S)N2C(=O)c1ccc(C)cc1,69.5% (active)
7,N#C/C(=C\c1ccc(N2CCOCC2)o1)C(=O)N1CCOCC1,0.08% (inactive)
8,O=S1(=O)CC/C(=N\Nc2ccc(F)cc2)c2ccsc21,-3.05% (inactive)
9,CCOC(=O)C(CO)NC(=O)C1(NC(C)=O)CCCC1 (stereo not given),5.55% (inactive)
10,CC(=O)c1ccc(S(=O)(=O)Nc2ccc(C(=O)NCC(c3ccccc3)N(C)C)cc2)cc1 (stereo not given),0.82% (inactive)
11,O=C(NC(=S)Nc1ccc(Cl)cc1Cl)C1CC1,6.51% (inactive)
12,CSc1ccccc1OCc1cc(C(=O)N2C[C@H]3CC[C@H]2C3)no1,23.9% (inactive)
13,Cc1ccc(NC(=O)c2cc([N+](=O)[O-])ccc2Cl)c(O)c1,1.06% (inactive)
14,CCOc1ccc(C(=O)NCC(=O)N2CCCCCCC2)cc1OCC,1.82% (inactive)
15,CCN(CC)S(=O)(=O)c1ccc2nc(CSc3nnnn3-c3ccc(O)cc3)[nH]c2c1,10.1% (inactive)
16,Cc1ccc(C(=O)Nc2c(-c3ccccc3)[nH][nH]c2=O)cc1,-12.3% (inactive)
17,CC(C)c1ccc(NC(=O)COC(=O)c2ccc(CN3CCCC3=O)cc2)cc1,11.4% (inactive)
18,C#CCO[C@@H]1C[C@H](n2cnc3c(=O)[nH]c(NC(=O)C(C)C)nc32)O[C@@H]1CO,9.77% (inactive)
19,CSc1nsc(NC(=O)Nc2ccccc2)n1,31.1% (active)
20,COc1ccc(CC(=O)NC2CCSc3ccccc32)cc1OC (stereo not given),17.6% (inactive)
21,Cc1ccc(CNC(=O)CCNS(=O)(=O)c2ccc(Br)s2)cc1,-7.85% (inactive)
22,COc1ccccc1OCCNC(=O)CCNC(=O)c1ccccc1Cl,17.2% (inactive)
23,O=C(Nc1ccc(OC(F)(F)F)cc1)c1ccc2c(c1)no[n+]2[O-],28.2% (active)

row,SMILES,inhibition
1,CN(Cc1cccnc1)C(=O)c1cc(COc2ccc3ncccc3c2)on1,42.6% (active)
2,CCOc1ccc(OCc2ccc(C(=O)N(C)c3ccccc3)o2)cc1,8.29% (inactive)
3,N#Cc1c(-c2ccccc2)c(-c2ccccc2)n[nH]c1=O,31.9% (active)
4,COc1cc(C)nc(N2CCCC(C(=O)NCC(C)C)C2)n1 (stereo not given),-3.29% (inactive)
5,CCc1ccc(-c2cc(C)no2)cc1S(=O)(=O)NCCc1ccc(S(N)(=O)=O)cc1,-7.03% (inactive)
6,COc1ccc(OCC(O)CNC(=O)Nc2ccc(Cl)cc2)cc1 (stereo not given),12.7% (inactive)
7,CCCn1nc(C(=O)N2CCCc3ccccc32)c2ccccc2c1=O,12.6% (inactive)
8,COc1ccc(CCNC(=O)CCc2ccccc2O)cc1OC,-1.37% (inactive)
9,COc1ccc(-c2cc3nc(C)c(CCC(=O)NC(C)CCc4ccco4)c(C)n3n2)c(OC)c1 (stereo not given),-13.5% (inactive)
10,Cc1ccc(C)n1-c1ccncc1,2.29% (inactive)
11,CC(=O)NC(CC(=O)Nc1nccs1)c1ccccc1 (stereo not given),-3.08% (inactive)
12,Cc1ccc(C(=O)C[n+]2cc(-c3ccccc3)n3c2CCCCC3)cc1,4.95% (inactive) and 0.73% (inactive)
13,Cc1cc(Br)ccc1NC(=O)c1cnc(N2CCN(c3ccccn3)CC2)c2ccccc12,27.7% (active)
14,CN1CCN(C(=O)C2=C[C@H](c3ccc4c(c3)OCO4)C[C@H](OCc3ccc(CO)cc3)O2)CC1,3.48% (inactive)
15,COc1cccc(C(O)c2nc(-c3ccc(C)c(C)c3)cs2)c1 (stereo not given),2.71% (inactive)
16,O=C1NC[C@@H](Cc2ccc(O)cc2)N(CCc2cccc(F)c2)C1=O,10.1% (inactive)
17,CC1(C(=O)Nc2ccccc2Br)CCN1C(=O)CC1CC1 (stereo not given),4.22% (inactive)
18,COc1cc(CNc2ncnc3c2ncn3[C@H]2CN(Cc3cccs3)C[C@@H](CO)O2)cc(OC)c1OC,10.9% (inactive)
19,CCOC(=O)c1ccc(N=C2SC(C(=O)NC)CC(=O)N2CCc2ccccc2)cc1 (stereo not given),3.02% (inactive)
20,O=C(Nc1ccc(Cl)cn1)c1cnn2cccnc12,-6.64% (inactive)
21,CCN1CCN(C(=O)N[C@@H](C(=O)N[C@@H]2C(=O)N3C(C(=O)O)=C(CSc4nnnn4C)CS[C@H]23)c2ccc(O)cc2)C(=O)C1=O,-7.79% (inactive)
